Source: PubChem BioAssay AID504339 (National Center for Advancing Translational Sciences (NCATS), 2011)
About 17,000 (4.4%) of roughly 390,000 compounds were called active. Entries that show only a call come without a potency. Not shown: some 8% with an inconclusive outcome. Calls come from the whole dose curve; as a rule, active = well fitted inhibition curve with a large enough effect; inconclusive = small, poorly fitted or top-dose-only effect; inactive = no such curve, though single readings can be large or run the other way. For the sample, actives were picked, then their nearest neighbours and some compounds at random.

Target: Lysine-specific demethylase 4A (Homo sapiens) (UniProt O75164)
Sequence (O75164 whole entry, looked up, the tested form may be a part): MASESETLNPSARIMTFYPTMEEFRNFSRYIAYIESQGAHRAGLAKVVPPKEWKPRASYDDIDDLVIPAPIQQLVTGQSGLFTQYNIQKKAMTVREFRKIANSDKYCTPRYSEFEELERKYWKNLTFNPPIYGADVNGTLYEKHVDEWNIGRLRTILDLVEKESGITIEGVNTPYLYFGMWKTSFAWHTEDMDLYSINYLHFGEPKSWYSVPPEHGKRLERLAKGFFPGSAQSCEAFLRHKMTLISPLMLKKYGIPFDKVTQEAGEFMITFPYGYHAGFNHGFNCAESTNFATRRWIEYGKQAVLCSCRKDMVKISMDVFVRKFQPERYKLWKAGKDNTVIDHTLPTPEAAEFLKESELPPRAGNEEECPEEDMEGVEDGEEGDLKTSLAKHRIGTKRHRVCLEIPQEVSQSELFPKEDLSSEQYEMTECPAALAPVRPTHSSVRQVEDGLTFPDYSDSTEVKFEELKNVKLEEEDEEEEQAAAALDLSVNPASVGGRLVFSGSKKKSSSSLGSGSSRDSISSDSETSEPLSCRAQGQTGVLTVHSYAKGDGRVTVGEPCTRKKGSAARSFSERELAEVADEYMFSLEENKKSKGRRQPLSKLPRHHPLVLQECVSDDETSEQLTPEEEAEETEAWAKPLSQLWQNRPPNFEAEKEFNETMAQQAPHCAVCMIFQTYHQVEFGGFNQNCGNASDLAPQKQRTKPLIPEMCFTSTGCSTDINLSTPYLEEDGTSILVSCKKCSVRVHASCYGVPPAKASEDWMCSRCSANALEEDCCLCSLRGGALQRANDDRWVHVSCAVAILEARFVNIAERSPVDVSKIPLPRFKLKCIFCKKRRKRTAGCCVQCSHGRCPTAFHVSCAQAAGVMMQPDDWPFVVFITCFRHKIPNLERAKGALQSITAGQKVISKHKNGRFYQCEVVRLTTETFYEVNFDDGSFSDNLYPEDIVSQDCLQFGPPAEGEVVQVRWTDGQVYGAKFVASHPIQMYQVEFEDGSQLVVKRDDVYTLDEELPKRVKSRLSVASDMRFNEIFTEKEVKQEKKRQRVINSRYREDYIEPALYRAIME
Assay: qHTS Assay for Inhibitors of JMJD2A-Tudor Domain; note: nearly all actives have a fitted effect of over 50% in size
Details: AlphaScreen JMJD2A-Tudor / H3K4me3 peptide binding; series mostly up to 114 µM
Potency is the fitted concentration of half-maximal effect.

| Compound | Potency |
| --- | --- |
| COc1ccc2c(C)c(CCC(=O)NCc3ccc(OC)c(OC)c3)c(=O)oc2c1 | inactive |
| COc1ccc(C)cc1Nc1nc(C)nc2c1oc1ccccc12 | 17.8 µM (active) |
| CCOC(=O)C1CCCCN1Cc1ccc(OC)c(OC)c1OC (stereo not given) | 2.24 µM (active) |
| COC(=O)c1ccccc1NC(=O)c1cc(-c2ccccc2O)no1 | inactive |
| COc1ccc(CNC(=O)CC2Oc3ccc(C)cc3NC2=O)cc1 (stereo not given) | inactive |
| CCOC(=O)c1c(C)[nH]c(C)c1S(=O)(=O)NCC(=O)NCc1cccc(C)c1 | inactive |
| Cc1cc(C)c(S(=O)(=O)N2CCOCC2)cc1C | 11.2 µM (active) |
| COc1ccc(OC)c(NC(=O)CCN2CCC(C)CC2)c1 | inactive |
| O=C1c2ccccc2C2=Nc3ccccc3SC(c3ccccc3F)C12 (stereo not given) | 14.1 µM (active) |
| Cc1ccccc1NC(=O)Cn1c(=O)n(CC2CCC(C(=O)NCCc3ccccc3)CC2)c(=O)c2ccccc21 (stereo not given) | inactive |
| Cc1[nH]c(N)nc(=S)c1CCCNc1ccccc1 | 50.1 µM (active) |
| COc1ccc(OC)c(-c2csc(-c3c(N)c(C(=O)c4ccccc4)n4ccccc34)n2)c1 | inactive |
| CCCOc1ccc(C(=O)Nc2ccc3oc(-c4cccc(Cl)c4Cl)nc3c2)cc1 | inactive |
| Cc1ccc(N(CC(=O)NCc2ccc(Cl)cc2)S(=O)(=O)N(C)C)cc1 | inactive |
| Cc1c(NC(=S)Nc2ccccc2)c(=O)n(-c2ccccc2)n1C | inactive |
| CCc1ccccc1NC(=O)Cc1ccc(NC(=O)N2CCCCc3ccccc32)cc1 | inactive |
| CC(=O)N1CCN(CC(=O)Nc2ccc(SC(F)F)cc2)CC1 | inactive |
| COc1ccc(CCNC(=O)CCCCn2c(=O)c3ccccc3n(Cc3ccccc3)c2=O)cc1OC | inactive |
| COc1ccc(OC)c(NC(=O)CN(C)CCOc2ccc(Br)cc2)c1 | inactive |
| CCCC(=O)Nc1cc(C(=O)NCc2ccc(OC)cc2)ccc1S(=O)(=O)c1ccc(Cl)cc1 | inactive |
| Cc1nnc(SCC2=C(C(=O)O)N3C(=O)C(NC(=O)Cn4nc(C)c(Cl)c4C)C3SC2)s1 (stereo not given) | inactive |
| CCn1c(=O)c2cc(C(=O)NCCc3ccc(Cl)cc3)sc2c2ccccc21 | inactive |
| CCN(Cc1ccccc1)Cc1c(O)ccc2c(=O)c(-c3ccc(Cl)cc3Cl)coc12 | inactive |
| COc1ccc(NS(=O)(=O)c2ccc(Oc3c(C#N)cccc3C#N)cc2)cc1 | inactive |
| COc1ccc(CCNC(=O)c2ccc3c(c2)sc2nc(-c4ccc(C)cc4)cn23)cc1OC | inactive |
